# Sampled rows, rich in hits. Any-hit rate of the full collection: about 1.7%.
# TRPML1 ag: activates the human TRPML1 channel; TRPML1-expressing cells, Ca2+ dye fluorescence, FDSS; activation, % (test concentration not listed); 0.12% of 410,000 active; AID 624414; in the data active means activation above about 50%; inconclusive means mostly about 30% to 49%; further: 0% is about no effect
#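 Cells: TRPML1-DL, 1X Tet inducer, ~16 h at 37 degrees C/5% CO2. Dye: ABD Ca8 no-wash + quencher, 45-90 min RT. Read: 10 s baseline, compound add, 110 s agonist phase; 54-4 EC80 (4uM final), 110 s antagonist phase.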
# TRHR enhancer: TRH receptor (human) allosteric enhancement | P34981 | TRHR cells, fluo-8 calcium fluorescence, EC20 TRH enhancement | enhancement, % at 2 µM | 0.66% of 360,000 active; in the data active means enhancement above about 30%; further: 0% is about no effect
# Target sequence (P34981 whole entry, looked up): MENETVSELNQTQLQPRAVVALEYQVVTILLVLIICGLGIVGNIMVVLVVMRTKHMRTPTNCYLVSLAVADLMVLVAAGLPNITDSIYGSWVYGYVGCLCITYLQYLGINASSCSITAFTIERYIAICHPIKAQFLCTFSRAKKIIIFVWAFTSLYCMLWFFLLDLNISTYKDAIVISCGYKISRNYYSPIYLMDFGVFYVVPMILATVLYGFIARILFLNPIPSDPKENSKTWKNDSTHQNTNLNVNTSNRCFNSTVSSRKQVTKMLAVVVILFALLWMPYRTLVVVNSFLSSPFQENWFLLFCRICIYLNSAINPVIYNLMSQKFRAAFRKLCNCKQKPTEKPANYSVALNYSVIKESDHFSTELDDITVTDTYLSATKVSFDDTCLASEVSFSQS
#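 TRHR-expressing cells loaded with fluo-8 calcium dye were read kinetically (ex 480/em 530) during compound addition, then stimulated with an EC20 of TRH (10 nM final). Enhancement of the Gq-mediated intracellular calcium response was scored.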
# TRPML1 inh: human mucolipin-1 channel inhibition | Q9GZU1 | TRPML1-inducible cells, Ca2+ dye fluorescence, FDSS; active compounds read low; inhibition of EC80 agonist-evoked calcium signal | activity change, negative = inhibition, % (concentration not given with the values) | 0.02% of 390,000 active | AID 624415; in the data active means activity change below about -50%; inconclusive means between about -30% and that limit;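 further: stimulus is agonist 54-4 at its EC80 concentration; on the % scale 0 is the no-effect control and ±100 the full control effect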
#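 Tet-induced TRPML1-DL cells loaded with Ca8 no-wash calcium dye were read kinetically on FDSS. Compound addition was followed by EC80 agonist 54-4 (4 uM final); inhibition was read over 110 s.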
# KCNH2 3.1 inh: inhibitors of human KCNH2 3.1 potassium channel isoform | U2OS KCNH2 3.1, thallium flux FluxOr; active compounds read low | activity change, % (tested at about 1.8 µM) | 0.95% of 340,000 active | AID 720553;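 active means maximum activity change below -70%; inconclusive means maximum activity change from -70% to -50%; inactive means maximum activity change above -50%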;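 further: thallium influx rate constant from kinetic fluorescence after stimulation buffer; on the % scale 0 is the no-effect control and ±100 the full control effect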
#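 U2OS cells transduced with KCNH2 3.1 mutant virus (1.77 x 10^8 /mL, 4 h), plated overnight at 37 C, loaded 45 min with FluxOr dye plus Red40 quencher. Thallium flux rate constant from kinetic reads after stimulation buffer, normalised to controls.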
# KCNH2 WT inh: blocks the wildtype human KCNH2 potassium channel. 0.37% of 340,000 active. U2OS, BacMam KCNH2, thallium flux FluxOr; active compounds read low. activity change, % at 1.84 µM. AID 720551;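 active means maximum activity change below -70%; inconclusive means maximum activity change between -70% and -50%; inactive means maximum activity change above -50%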; further: on the % scale 0 is the no-effect control and ±100 the full control effect
#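 U2OS cells were transduced with wild-type KCNH2 virus (2.03 x 10^8 / mL) for 4 h at room temperature, then cultured overnight at 37 C. Thallium flux was read with FluxOr dye. Rate constants were normalized to DMSO controls.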
# TRHR ag: agonists of human TRH receptor; P34981; TRHR cells, calcium flux fluo-8, FDSS agonist mode; activation, % at 2 µM; 0.18% of 360,000 active; AID 493084; in the data active means activation above about 30%; further: 0% is about no effect
#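 TRHR-expressing cells, plated overnight in medium with 10% serum, were loaded with fluo-8 calcium dye at room temperature. After a 10 s baseline, library compound was pin-added and calcium release was recorded kinetically (ex 480/em 530) as agonist response.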
# Starred values were filed as active, the others as inactive; i = inactive; ? = inconclusive; / = no result given; ! = a repeat was not active.
SMILES,TRPML1 ag,TRHR enhancer,TRPML1 inh,KCNH2 3.1 inh,KCNH2 WT inh,TRHR ag
CC(C)(C)n1ncc2c(=O)n(Cc3ccccc3C#N)cnc21,1,/,-29,/,/,/
CN1C(=O)c2cccc3c(S(=O)(=O)Nc4ccccn4)ccc1c23,0,0,-12,-16,5,0
Cn1cnnc1SCC(=O)Nc1sc2c(c1C(N)=O)CCC2,0,4,101,-22,-284*,0
CS(=O)(=O)N1Cc2ccccc2CC1C(=O)O (centres undefined),1,-1,-9,-95*,-11,0
CN(C)Cc1c(C(=O)N/N=C/c2ccc(OCc3ccc(F)cc3)cc2)nnn1-c1nonc1N,-1,11,-9,-76*,-38,0
c1ccc2[nH]c(NCc3ccc4c(c3)OCO4)nc2c1,1,-4,-7,-11,-126*,0
CCOC(=O)Cc1csc(NC(=O)CCN2C(=O)c3ccccc3C2=O)n1,-1,-2,8,-213*,-6,-1
Cc1ccc(CS(=O)(=O)CCC(=O)NCc2ccccc2Cl)cc1,1,-4,3,-73*,-1,0
O=C(CCCN1C(=O)c2ccccc2C1=O)N1CCOCC1,0,33*,17,3,i,0
CCOc1ccc(C(=O)CCC(=O)N(CC)CC(=O)NCc2ccc(Cl)cc2)cc1,-1,9,11,-2,-160*,-1
CCOC(=O)C1(CCOc2ccccc2)CCN(Cc2ccc(OCC)c(CO)c2)CC1,0,/,-10,-108*,-87*,/
CCOc1ccc(NC(=O)CN2CCN(CC(=O)Nc3ccc4c(c3)OCO4)CC2)cc1,-1,10,-1,-106*,-120*,-1
CN(C)C1=NC[C@H](Cc2ccccc2)N1CCc1cccc(F)c1,0,-7,-9,-49,25,0
CCOc1ccc2nc(NC(=O)CN3CCC(n4nnc5cc(F)ccc54)CC3)sc2c1,5,-1,1,-89*,-10,-2
CSC1=NSC2=NC(=O)/C(=C\c3ccc(OC(=O)c4ccco4)cc3)C(=N)N12,0,1,-3,-31,-6,0
COc1ccc(CC(=O)NO)cc1OC,0,/,/,/,/,/
Cc1n[nH]c(C)c1Sc1ccccc1[N+](=O)[O-],1,2,9,-3,-14,-1
CCCCCn1c(=N)n(CC(O)COc2ccccc2OC)c2ccccc21 (centres undefined),-1,3,-4,-107*!,-85*,1
CCOC(=O)C1(CCOc2ccccc2)CCN(Cc2cccc3c2OCO3)CC1,-1,-3,-8,-26,35,1
CC(=O)N1CCc2nc3sc(C(=O)c4ccc(F)cc4)c(N)c3c(C(F)(F)F)c2C1,?,-3,-20,/,/,37*
Cc1cc(C)n(-c2nc(-c3ccc(Cl)c(Cl)c3)cs2)n1,0,1,3,-46,-125*,0
Cn1c(N)c(C(=O)COC(=O)C2Cc3ccccc3CN2S(C)(=O)=O)c(=O)n(C)c1=O (centres undefined),-1,/,3,3,6,/
COc1ccc(C(CC(=O)O)NC(=O)C2CCCCC2)cc1 (centres undefined),-1,39*,-5,4,1,0
CCCCOCCCNS(=O)(=O)c1ccccc1,0,1,22,4,7,0
Cc1cccc(N2CCN(C(=O)CCS(=O)(=O)c3ccc(Br)cc3)CC2C)c1 (centres undefined),3,-5,21,-18,1,-2
SMILES,TRPML1 ag,TRHR enhancer,TRPML1 inh,KCNH2 3.1 inh,KCNH2 WT inh,TRHR ag
CCCCCc1cc(=O)oc2c(C(CCN3CCCC3)c3ccc4c(c3)OCO4)c(OC)cc(OC)c12 (centres undefined),1,/,1,/,/,/
Cc1ccc(C(=O)NNC(=O)c2ccc(NS(=O)(=O)c3cccs3)cc2)o1,0,32*,-3,0,1,0
COc1cccc(C(c2sc3ncnn3c2O)N2CCN(C(=O)c3ccco3)CC2)c1 (centres undefined),0,37*,9,14,-4,-1
COc1ccc(CN2C(=S)NC(C)(C)CC2(C)O)cc1 (centres undefined),0,2,5,16,-142*,0
Cc1ccc(S(=O)(=O)Nc2cc(C(F)(F)F)ccc2N2CCOCC2)c(C)c1,64*,3,1,-11,-8,1
COc1ccc(Oc2c(C(F)(F)F)oc3c(CN4CCCC(C)C4)c(O)ccc3c2=O)cc1 (centres undefined),4,-7,-7,/,/,0
CCOC(=O)Cc1csc(NC(=O)CCCN2C(=O)c3ccccc3C2=O)n1,1,0,-2,-7,-2,0
Cc1cc(N2CCN(c3ccc(C(F)(F)F)cc3[N+](=O)[O-])CC2)c2ccccc2n1,-1,35*,-4,-102*,-98*,0
O=C(CCn1c(=O)c2sccc2n(CC(=O)NCc2ccco2)c1=O)NCc1ccccc1,0,2,103,3,-254*,1
CC(=O)N1Cc2[nH]c3ccccc3c2CC1C(=O)O (centres undefined),1,0,11,-81*,-11,0
O=C(CN1CCC(C(=O)c2ccc(F)cc2)CC1)Nc1ccccc1,0,-7,15,-20,-4,-1
O=C1CCN(CCc2ccccc2)CCN1[C@H](CSc1ccc(Br)cc1)c1ccccc1,1,1,4,-113*,-170*,0
CCN(CC(=O)Nc1cc(Cl)ccc1C)C(=O)C1COc2ccccc2O1 (centres undefined),0,-8,2,-5,1,0
COc1cccc(N2CCN(c3ncnc4c3c(-c3ccccc3)cn4-c3ccc(F)cc3)CC2)c1,3,-5,7,/,/,0
O=C(COc1ccccc1Cl)N1CCNC1=O,0,8,28,-6,9,0
